A number with no mark means an inactive call. The rule behind the calls is not given here.
target: Pantothenate synthetase (Mycobacterium tuberculosis (strain ATCC 25618 / H37Rv)) (UniProt P9WIL5); assay: Coupled enzyme confirmation of inhibitors against recombinant Mtb PanC (AID 375); conditions: coupled enzyme assay; at 10 µM, active compounds read high;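 note: 0% = full reaction with vehicle and 100% = no enzyme background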
Sequence (P9WIL5 whole entry, looked up): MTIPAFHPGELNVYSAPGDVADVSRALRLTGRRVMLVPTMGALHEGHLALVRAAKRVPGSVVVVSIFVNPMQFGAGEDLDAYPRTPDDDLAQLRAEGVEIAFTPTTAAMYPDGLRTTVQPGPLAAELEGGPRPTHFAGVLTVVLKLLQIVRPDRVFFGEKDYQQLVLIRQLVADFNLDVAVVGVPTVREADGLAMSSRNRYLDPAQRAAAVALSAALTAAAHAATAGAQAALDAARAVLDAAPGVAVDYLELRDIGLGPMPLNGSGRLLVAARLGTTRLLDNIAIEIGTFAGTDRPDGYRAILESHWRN

Row | Structure (SMILES) | inhibition [%]
1 | O=C(c1cccc(F)c1)N1CCc2ccccc21 | 0
2 | CC1CCN(c2oc(-c3ccccc3F)nc2C#N)CC1 | 4
3 | Cn1cccc1Cc1nnc(SCC(=O)Nc2ccc(F)cc2F)n1-c1ccc(F)cc1 | 4
4 | CC1(C)CC(=O)C=C(NCCN2CCN(C(=O)Nc3ccccc3)CC2)C1 | 5
5 | CCCc1c(OCCCCc2nn[nH]n2)ccc(C(C)=O)c1O | 0
6 | CC(=O)NC(Cc1ccc(C)cc1)C(=O)NC1CCN(C(=O)c2cnccn2)CC1 (stereo not given) | 0
7 | CCCCOc1cc(=O)[nH]c(=O)[nH]1 | 4
8 | O=C(CN1C(=O)c2cccc3cccc1c23)N1CCN(c2ccccc2)CC1 | 0
9 | CCN1C(=O)c2cccc3c(NC(=O)c4ccc(S(=O)(=O)N(C)C)cc4)ccc1c23 | 1
10 | Cc1ccc(S(=O)(=O)N2CCN(C(=O)CN3CCOCC3)C2C(C)C)cc1 (stereo not given) | 0
11 | Oc1ccccc1C1=Nc2nc3ccccc3n2C(c2ccccc2)C1 (stereo not given) | 0
12 | COc1ccc(-c2nnn(CC(=O)c3ccc4c(c3)OCCO4)n2)cc1OC | 0
13 | O=C(Nc1cccc2ccccc12)N1CCN(c2ccccc2)CC1 | 3
14 | COC(C)(C)c1cc(C(C)(C)C)nc(N)n1 | 0
15 | COc1ccc2c(CC(=O)Nc3nnc(C4CC4)s3)coc2c1 | 0
16 | CCC(C(=O)OCC(=O)Nc1c(C)n(C)n(-c2ccccc2)c1=O)c1ccccc1 (stereo not given) | 2
17 | O=C(N1CCCCCC1)N1CCN(C(=O)N2CCOCC2)CC1 | 0
18 | Cc1ccc(C(=O)Nc2ccc(Cl)cn2)cc1S(=O)(=O)N1CCOCC1 | 0
19 | O=C(CCS(=O)(=O)c1cccc2nsnc12)NCc1ccccc1 | 0
20 | CC(C)(C)n1nnnc1C(c1ccccc1)N1CCc2ccccc2C1 (stereo not given) | 0

Row | Structure (SMILES) | inhibition [%]
21 | COc1ccccc1N1CCN(C(=O)c2c(-c3c(Cl)cccc3Cl)noc2C)CC1 | 0
22 | CC(=O)Nc1ccc(OC(=O)c2cccs2)cc1 | 0
23 | CC1(C)O[C@@H]2C[C@H]3[C@@H]4C[C@H](F)C5=CC(=O)CC[C@]5(C)[C@H]4[C@@H](O)C[C@]3(C)[C@]2(C(=O)CO)O1 | 7
24 | CCN(CC)CCCNS(=O)(=O)c1ccc(OC)cc1 | 3
25 | COc1ccc(-c2nc3c(c(=O)n(C)c(=O)n3C)n2CC2CC(c3ccccc3)=NO2)cc1OC (stereo not given) | 1
26 | COC(=O)c1cn(NC(=O)C2CCCO2)c(=O)c2ccccc12 (stereo not given) | 0
27 | Cc1cc(C(=O)COC(=O)c2n[nH]c3ccccc23)c(C)n1C | 0
28 | COC(=O)C1CCN(C(=O)CN2C(=O)NC(CCc3ccccc3)C2=O)CC1 (stereo not given) | 0
29 | CCC(=O)Nc1c2c(nn1-c1ccccc1C)CSC2 | 6
30 | C=CCn1c(COc2ccc(CC)cc2)nnc1SC/C(O)=C(\C#N)c1nc2ccccc2[nH]1 | 5
31 | Cc1cc(C)n2nc(SCC(=O)N(C)Cc3ccccc3)nc2n1 | 3
32 | CC1CCCCC1NC(=O)COc1ccc(-n2cnnn2)cc1 (stereo not given) | 0
33 | CCCn1c(C)cc(C(=O)COc2ncnc3sccc23)c1C | 4
34 | CCOc1ccccc1C(=O)Nn1c(C2CCC2)nc2ccccc2c1=O | 0
35 | CCOc1ncccc1C(=O)OCC(=O)N1CC(=O)Nc2ccccc21 | 0
36 | COc1ccccc1NCN1C(=O)CCC1=O | 3
37 | CC(=O)Nc1cccc(Oc2nc(C)cc(C)c2C#N)c1 | 1
38 | Cc1ccc(-c2[nH]nc3c2C(c2ccoc2)C(C#N)=C(N)O3)cc1C (stereo not given) | 0
39 | CCOC(=O)N1CCN(C(=O)CSCC(=O)Nc2nc(-c3ccc(OC)cc3)cs2)CC1 | 0
40 | Cc1nn(-c2ccc(F)cc2)c2sc(C(=O)N3CCCCCC3)cc12 | 0

From PubChem BioAssay
